From PubChem BioAssay
Only some compounds are listed: those with a hit (about 21% of all), similar ones and a draw of the others.
Shiga inhibitor = A qHTS for Small Molecule Inhibitors of Shiga Toxin; hit rate 9.2% among 290,000; inhibition, % at 38.7 µM; AID 2315, 2010; Vero cells, Shiga toxin protein synthesis inhibition reporter; in the data active means inhibition mostly above about 28%, no sharp cut-off; inactive means mostly below about 43%
Cycloheximide cs = Cycloheximide Counterscreen for Small Molecule Inhibitors of Shiga Toxin; max response, %; hit rate 12% among 300,000; cell reporter, cycloheximide protein synthesis inhibition counterscreen; in the data active means max response mostly above about 13%, no sharp cut-off; inactive means mostly below about 14%; further: read at 38.3 µM for the half of the compounds with a filed dose
NS1 function inh = qHTS Assay for Inhibitors of Influenza NS1 Protein Function; Potency, µM (titrated, usually from 46.1 µM); hit rate 0.4% among 270,000; calls by dose curve; further: actives are rising curves; nearly all actives have a fitted effect of over 50% in size
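Read-out: OD600 growth recovery of NS1-expressing budding yeast. Cells grown overnight at 30C in -URA glucose medium, washed, resuspended and diluted 1:100 in 2% galactose assay medium, pH 6.0. Same strain lacking NS1 served as positive control.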
Pf growth 48h = Primary qHTS for delayed death inhibitors of the malarial parasite plastid, 48 hour incubation; P. falciparum luciferase growth in erythrocytes, 48 h; Potency, µM (highest dose often 28.7 µM), most hits filed as inhibitors; hit rate 5.9% among 310,000; AID 504832, 2011
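A one-generation exposure of luciferase-tagged malaria parasites in RPMI 1640/Albumax erythrocyte culture, 37 C and 5% CO2. Inhibition is inferred from decreased luminescence after adding detection reagent.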
FBPA Giardia inh = qHTS Assay for Inhibitors of Fructose-1,6-bisphosphate Aldolase from Giardia Lamblia. purified Giardia FBPA. hit rate 0.71% among 290,000. A8B2U2. Potency, µM (highest dose often 59.6 µM), actives largely listed as inhibitors; further: nearly all actives have a fitted effect of over 55% in size
Target sequence (A8B2U2 whole entry, looked up): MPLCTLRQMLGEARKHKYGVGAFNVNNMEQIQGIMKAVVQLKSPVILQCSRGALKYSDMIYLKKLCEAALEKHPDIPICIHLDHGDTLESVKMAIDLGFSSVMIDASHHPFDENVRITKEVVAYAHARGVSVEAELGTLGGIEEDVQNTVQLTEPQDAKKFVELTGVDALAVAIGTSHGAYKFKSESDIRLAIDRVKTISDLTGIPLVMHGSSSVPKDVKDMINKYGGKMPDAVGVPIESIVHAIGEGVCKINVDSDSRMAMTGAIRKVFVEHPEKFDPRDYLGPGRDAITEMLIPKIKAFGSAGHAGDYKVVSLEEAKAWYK
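Giardia FBPA (40 nM reagent) was preincubated 10 min at RT with compound (up to 57.5 uM final), then substrate plus GAPDH/TPI/NAD/arsenate coupling system with diaphorase/resazurin was added; resorufin fluorescence (525/598 nm) was read after 20 min.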
Pf growth 96h = Primary qHTS for delayed death inhibitors of the malarial parasite plastid, 96 hour incubation; P. falciparum luciferase reporter growth, 96 h; Potency, µM (highest dose often 28.7 µM), most hits filed as inhibitors; hit rate 6.9% among 320,000
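P. falciparum expressing integrated firefly luciferase grown in erythrocytes (2% hematocrit, 0.05% parasitemia final) with compounds for 96 hours at 37 C, 5% CO2. Growth inhibition read as loss of luminescence after adding luciferase detection reagent.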
Hits are given with their value. Unless noted, the call rests on the fitted dose curve; in most records, active means well fitted curve in the direction sought with a large enough effect; inconclusive means small, poorly fitted or top-dose-only effect, or another doubt; inactive means no such curve, though single readings can be large; an effect the other way counts as inactive or inconclusive.

`CSCCC(NS(=O)(=O)c1ccccc1)C(=O)Nc1nccs1` (stereo unspecified) gave Pf growth 48h inactive and Pf growth 96h inactive.
For COC(=O)c1ccc(CNC(=O)COC(=O)C2CC3C=CC2C3)cc1 (stereo unspecified) the results were Shiga inhibitor inactive, Cycloheximide cs inactive, NS1 function inh inactive, Pf growth 48h inactive, FBPA Giardia inh inactive and Pf growth 96h inactive.
Screening CCn1c(=O)c(C(=O)NCCCO)c(O)c2ccccc21 returned Shiga inhibitor inactive, Cycloheximide cs inactive, NS1 function inh inactive, Pf growth 48h inactive, FBPA Giardia inh inactive and Pf growth 96h inactive.
Screening COc1cccc(Nc2ncc3ncc(=O)n(C[C@H]4CCCO4)c3n2)c1 returned FBPA Giardia inh inactive.
`CSc1ccc(C2N=C(c3ccccc3)NO2)cc1` (stereo unspecified) gave Shiga inhibitor 114.1, Cycloheximide cs 40.6, NS1 function inh inactive, Pf growth 48h inactive, FBPA Giardia inh inactive and Pf growth 96h inactive.
`CC1(C)CC2CC(C)(CN2C(=O)c2cc(-c3ccccc3O)on2)C1` (stereo unspecified) gave Shiga inhibitor inactive, Cycloheximide cs inactive, NS1 function inh inactive, FBPA Giardia inh inactive and Pf growth 96h inactive.
CCSc1nnc(NC(=O)Nc2cccc(C)c2)s1 was read as Shiga inhibitor 100.5, Cycloheximide cs 38.1, NS1 function inh inactive, Pf growth 48h inactive, FBPA Giardia inh inactive and Pf growth 96h inactive.
For O=C(O)c1cc(-c2c[nH]c3ccccc23)nc2ccc3ccccc3c12 the results were Shiga inhibitor inactive, Cycloheximide cs inactive, Pf growth 48h inactive, FBPA Giardia inh inactive and Pf growth 96h inactive.
`CCOC(=O)c1c(C)c(/C=N/Nc2ccccc2)n(C)c1C` gave Shiga inhibitor inactive, Cycloheximide cs 13, NS1 function inh inactive, Pf growth 48h inconclusive, FBPA Giardia inh inactive and Pf growth 96h inconclusive.
`COc1ccc(Nc2nc(N)nc(CN(C)C3CCCCC3)n2)cc1` gave Shiga inhibitor inactive, Cycloheximide cs inactive, NS1 function inh inactive, Pf growth 48h inconclusive, FBPA Giardia inh inactive and Pf growth 96h inconclusive.
Cc1nc2ccccc2c(=O)n1/N=C/c1ccco1 was read as Shiga inhibitor inactive, Cycloheximide cs inactive, Pf growth 48h inactive, FBPA Giardia inh inactive and Pf growth 96h inconclusive.
`CCOC(=O)C1=NN(c2ccc(C)cc2)CC1C(=O)OC` (stereo unspecified) gave Shiga inhibitor inactive, Cycloheximide cs inactive, NS1 function inh inactive, Pf growth 48h inactive, FBPA Giardia inh inactive and Pf growth 96h 5.9µM.
For Cc1cccc([C@H]2[C@@H]3C=CC(C)C[C@@H]3C(=O)N2Cc2ccccc2)c1 (stereo partly specified) the results were Shiga inhibitor inactive, Cycloheximide cs inactive and FBPA Giardia inh inactive.
Cc1cnc(NC(=O)CC(C)c2ccccc2)s1 (stereo unspecified) was read as Shiga inhibitor 59.6, Cycloheximide cs 28.4, NS1 function inh inactive, Pf growth 48h inactive, FBPA Giardia inh inactive and Pf growth 96h inactive.
For CCC1=C2CC[C@H]3C(=O)N(CC)C(=O)[C@H]3[C@H]2[C@@]2(C)C(=NCCc3c[nH]c4ccccc34)OC(=O)N2C1=O the results were FBPA Giardia inh inactive.
`OC(CN1CCN(Cc2ccccc2)CC1)Cn1c2ccccc2c2ccccc21` (stereo unspecified) gave Shiga inhibitor inactive, Cycloheximide cs inactive, NS1 function inh inactive, Pf growth 48h 2.6µM, FBPA Giardia inh inactive and Pf growth 96h inactive.
CC1(CCc2ccccc2)NC(=O)N(CC(=O)Nc2ccccc2)C1=O (stereo unspecified) was read as Shiga inhibitor inactive, Cycloheximide cs 16.1, NS1 function inh inconclusive, Pf growth 48h inactive, FBPA Giardia inh inactive and Pf growth 96h inactive.
`Cc1c(Br)c(O)c(Br)c2sc(=O)oc12` gave Shiga inhibitor inactive, Cycloheximide cs inactive, NS1 function inh inactive, Pf growth 48h inconclusive, FBPA Giardia inh inconclusive and Pf growth 96h inconclusive.
COc1ccc(OC)c(NC(=O)CCN2CCN(CCO)CC2)c1 was read as Shiga inhibitor inactive, Cycloheximide cs inactive, NS1 function inh inactive, Pf growth 48h inactive, FBPA Giardia inh inactive and Pf growth 96h inactive.
O=C(CSCc1ccco1)c1ccc(Cl)s1 was read as Shiga inhibitor 108, Cycloheximide cs 25, NS1 function inh inactive, Pf growth 48h inactive, FBPA Giardia inh inactive and Pf growth 96h 12µM.
CCCCn1c(N)c(N(Cc2ccccc2OC)C(=O)CCSC)c(=O)[nH]c1=O was read as Shiga inhibitor inactive, Cycloheximide cs inactive, NS1 function inh inactive, Pf growth 48h inactive and Pf growth 96h inconclusive.
Screening CCc1nc2ccc(C(=O)Nc3ccc4c(c3)OCO4)cc2nc1CC returned Shiga inhibitor inactive, Cycloheximide cs 27, Pf growth 48h inactive, FBPA Giardia inh inactive and Pf growth 96h inconclusive.
CCOc1ccc(C2CC(=O)c3c([nH]c(C(=O)OC)c3C)C2)cc1OC (stereo unspecified) was read as Shiga inhibitor inactive, Cycloheximide cs inactive, NS1 function inh inactive, Pf growth 48h inconclusive, FBPA Giardia inh inactive and Pf growth 96h inactive.
Screening CN(CC(=O)NCCN1CCN(c2ccccc2)CC1)S(=O)(=O)c1ccc2c(c1)CCC(=O)N2 returned Shiga inhibitor inactive, Cycloheximide cs inactive, NS1 function inh inactive, FBPA Giardia inh inactive and Pf growth 96h 4.65µM.
Screening COC(=O)CC1(c2ccccc2)C(=O)c2ccccc2C1=O returned Shiga inhibitor inactive, Cycloheximide cs inactive, NS1 function inh inactive, FBPA Giardia inh inactive and Pf growth 96h inactive.
O=C(Oc1ccc(-c2cnc3ccccc3n2)cc1)c1cc([N+](=O)[O-])ccc1Cl was read as Shiga inhibitor 82.6, Cycloheximide cs 48.3, NS1 function inh inactive, Pf growth 48h inactive, FBPA Giardia inh inactive and Pf growth 96h inactive.
`CCCCOC(=O)C1=C(C)NC2=C(C(=O)CCC2)C1c1cc(OC)ccc1OC` (stereo unspecified) gave Shiga inhibitor inactive, Cycloheximide cs inactive, NS1 function inh inactive, FBPA Giardia inh inactive and Pf growth 96h 13.1µM.
Screening COc1cc(/C=N\NC(=O)c2ccc(-c3ccccc3)cc2)cc(Br)c1O returned Shiga inhibitor inactive, Cycloheximide cs inactive, NS1 function inh inactive, Pf growth 48h inactive and Pf growth 96h inactive.
